# From PubChem BioAssay (NCI)
# About 83,000 compounds went through this panel and 20% of them were active in at least one assay; those are over-represented in the sample as a whole.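 Each cell line was grown in a 96-well plate and treated with one concentration of compound for 48 hours. Values below 10 were considered active.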 Unmarked numbers belong to inactive results. Active and inactive are the calls of the source.
# Experiments:
# Assay in all cases: NCI-60 one-dose screen, 48 h (100 = growth as untreated, 0 = no growth, -100 = all killed)
# Conditions in all cases: 10 µM unless noted
# [1] = system: DU-145 prostate
# [2] = system: K-562 leukemia
# [3] = system: MALME-3M melanoma
# [4] = system: MDA-MB-231 breast
# [5] = system: RXF 393 renal
# [6] = system: SF-268 CNS
# [7] = system: SF-295 CNS
# [8] = system: SF-539 CNS
# [9] = system: UACC-257 melanoma
# [10] = system: M14 melanoma
# [11] = system: HCT-15 colon
# [12] = system: HT29 colon
# [13] = system: SNB-75 CNS
# [14] = system: SNB-19 CNS
# [15] = system: U251 CNS
# [16] = system: PC-3 prostate
# [17] = system: SK-MEL-5 melanoma
# [18] = system: UACC-62 melanoma
# [19] = system: LOX IMVI melanoma
# [20] = system: SK-MEL-28 melanoma
Structure (SMILES),growth [1],growth [2],growth [3],growth [4],growth [5],growth [6],growth [7],growth [8],growth [9],growth [10],growth [11],growth [12],growth [13],growth [14],growth [15],growth [16],growth [17],growth [18],growth [19],growth [20]
C=CC(=O)Nc1ccc(Oc2nccc(Nc3nnc(-c4ccc(C)cc4)s3)n2)cc1,78.5%,29.4%,52.6%,88.4%,88%,77.6%,56.9%,83.3%,86.5%,57.5%,71.5%,103%,61%,62.7%,83%,52.8%,46%,44%,60.2%,73.9%
CC1(C)OB(O)c2cc(-c3nc4ccc5[nH]ncc5c4c4c3CCCC4)ccc21,54.8%,44.5%,60.5%,47.9%,35.3%,57.4%,63.1%,73.6%,77.5%,52%,38.2%,56.3%,75%,90.6%,61.8%,41.3%,-67.9% (active),37.7%,42%,87.4%
O=S1(=O)C=C(c2ccccc2)C(c2ccccc2)=C1,9.89% (active),4.11% (active),-32.6% (active),11%,-86.8% (active),3.46% (active),73.5%,9.24% (active),2.35% (active),12.1%,-6.66% (active),-34.3% (active),50%,76.6%,14.8%,39.6%,27.4%,5.7% (active),-69.4% (active),17.9%
COC(=O)/C=C1/SC(=Nc2ccc([N+](=O)[O-])cc2)N(CCc2c[nH]c3ccc(O)cc23)C1=O,57.3%,52.5%,68.6%,61.1%,27.3%,43.7%,59.5%,66.2%,55.8%,46%,46.9%,42.6%,54.4%,40.3%,36.3%,38.6%,50.5%,30.1%,-21.9% (active),52.7%
O=C1Nc2ccccc2/C1=C/c1cccn1C(=O)c1ccc(Cl)s1,66.8%,36.8%,104%,50.9%,81.1%,39.4%,88.8%,62.4%,79.5%,82.2%,17.8%,80.5%,63.6%,28.4%,22.3%,33%,69.8%,94.9%,79.2%,113%
COc1ccc2[nH]cc(-c3nc(-c4c[nH]c5c(Cl)nccc45)cs3)c2c1,32.6%,19.3%,65.8%,31.7%,37.7%,73%,11.9%,34.9%,-48.3% (active),-26% (active),-16.1% (active),15.8%,54.1%,63.9%,17.5%,31%,55.6%,52%,13.2%,42%
N#Cc1ccc(O)c(C2=NCC(Cc3ccccc3)O2)c1 (stereo not given),55.7%,26.5%,64.3%,77.6%,62.4%,52.2%,31.2%,68.7%,63.6%,45.4%,21.2%,72.6%,70.6%,55.6%,23.8%,35.3%,35.5%,42%,32.6%,80.2%
Cc1ccc(C)c2c(C)c(C(=O)Nc3cccc(-n4cccn4)c3)oc12,76.5% [50 µM],37.1% [50 µM],67.6% [50 µM],76.9% [50 µM],79.6% [50 µM],67.4% [50 µM],66% [50 µM],85.2% [50 µM],92.9% [50 µM],63.5% [50 µM],49% [50 µM],48.2% [50 µM],86.6% [50 µM],87.2% [50 µM],70.9% [50 µM],38.8% [50 µM],44.3% [50 µM],73.9% [50 µM],62.2% [50 µM],86.7% [50 µM]
